Bioassay records deposited in PubChem by National Center for Advancing Translational Sciences (NCATS).
Compounds with a hit are over-represented: about 21% of the library has one in this group of screens.
Shiga inhibitor – A qHTS for Small Molecule Inhibitors of Shiga Toxin; Vero cells, Shiga toxin protein synthesis inhibition reporter; inhibition, % at 38.7 µM; hit rate 9.2% among 290,000; in the data active = inhibition mostly above about 28%, no sharp cut-off; inactive = mostly below about 43%; note: 0% is about no effect
Giardia FBPA inh – qHTS Assay for Inhibitors of Fructose-1,6-bisphosphate Aldolase from Giardia Lamblia; purified Giardia FBPA; Potency, µM (highest dose often 59.6 µM), inactives show top-dose activity, negative = inhibition, actives largely listed as inhibitors; A8B2U2; hit rate 0.71% among 290,000; note: potency is the fitted concentration of half-maximal effect; % is set by controls: 0 for no effect and ±100 for the full control effect; nearly all actives have a fitted effect of over 55% in size
Target sequence (A8B2U2 whole entry, looked up): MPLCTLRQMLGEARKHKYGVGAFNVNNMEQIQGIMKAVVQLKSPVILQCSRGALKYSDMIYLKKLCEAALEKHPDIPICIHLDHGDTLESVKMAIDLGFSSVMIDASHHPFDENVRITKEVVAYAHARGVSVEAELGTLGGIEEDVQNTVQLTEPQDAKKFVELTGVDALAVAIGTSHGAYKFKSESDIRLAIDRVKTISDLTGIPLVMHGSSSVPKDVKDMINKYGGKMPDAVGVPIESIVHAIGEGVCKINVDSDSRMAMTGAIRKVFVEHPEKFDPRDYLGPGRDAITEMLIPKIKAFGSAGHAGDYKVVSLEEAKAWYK
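40 nM FBPA preincubated 10 min at RT with compound (up to 57.5 uM final), then substrate plus GAPDH/TPI/NAD/arsenate coupling and diaphorase/resazurin added. Fluorescence read after 20 min at RT, 525/598 nm.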
NS1 function inh – qHTS Assay for Inhibitors of Influenza NS1 Protein Function. Potency, µM (doses to about 46.1 µM), inactives show at the highest dose activity, positive = more growth. hit rate 0.4% among 270,000. AID 2326, 2010; calls by dose curve; note: potency is the fitted concentration of half-maximal effect; actives are rising curves; nearly all actives have a fitted effect of over 50% in size
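Growth recovery, yeast-based: influenza A NS1 expressed in S. cerevisiae causes slow growth, and suppressors are detected by OD600. The parent strain without NS1 is used as positive control.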
Cycloheximide cs – Cycloheximide Counterscreen for Small Molecule Inhibitors of Shiga Toxin; cell reporter, cycloheximide protein synthesis inhibition counterscreen; max response, %; hit rate 12% among 300,000; AID 2314, 2010; in the data active = max response mostly above about 13%, no sharp cut-off; inactive = mostly below about 14%; note: read at 38.3 µM for the half of the compounds with a filed dose; 0% is about no effect
Pf growth 96h – Primary qHTS for delayed death inhibitors of the malarial parasite plastid, 96 hour incubation | Potency, µM (doses to about 28.7 µM), without a hit: at the top dose activity change, negative = inhibition, actives largely listed as inhibitors | hit rate 6.9% among 320,000 | P. falciparum luciferase reporter growth, 96 h; note: potency is the fitted concentration of half-maximal effect; % is set by controls: 0 for no effect and ±100 for the full control effect
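Erythrocytes infected with luciferase-expressing P. falciparum were dispensed at 2% hematocrit and 0.05% parasitemia (final), then incubated with compounds 96 hours at 37 C in 5% CO2. Luminescence after detection reagent addition reported growth.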
Pf growth 48h – Primary qHTS for delayed death inhibitors of the malarial parasite plastid, 48 hour incubation; P. falciparum luciferase growth in erythrocytes, 48 h; Potency, µM (titrated, usually from 28.7 µM), for the others: top-dose activity change, negative = inhibition, actives largely listed as inhibitors; hit rate 5.9% among 310,000; AID 504832, 2011; note: potency is the fitted concentration of half-maximal effect; % is set by controls: 0 for no effect and ±100 for the full control effect
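Compounds are pin-transferred into medium, infected erythrocytes (2% hematocrit, 0.1% parasitemia final) are added, and plates sit one parasite generation at 37 C in 5% CO2. Detection reagent is then added and luminescence measured.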
Active calls of the source: *; i = inactive; ? = inconclusive; · = no result shown; [ ] = dose if it differs, or a comment. Unless noted, calls come from the whole dose curve; as a rule, active = well fitted curve in the direction sought with a large enough effect; inconclusive = small, poorly fitted or top-dose-only effect, or another doubt; inactive = no such curve, though single readings can be large; an effect the other way counts as inactive or inconclusive.

SMILES	Shiga inhibitor	Giardia FBPA inh	NS1 function inh	Cycloheximide cs	Pf growth 96h	Pf growth 48h
CC(=O)Nc1ccc(SCC(Cc2ccccc2)N2CCN(CCc3ccccc3)CCC2=O)cc1 (stereo unspecified)	-10	-9%	·	0	·	·
NC(=O)c1ccccc1NC(=O)COC(=O)C1(c2ccccc2)CC1	·	·	·	·	-14%	?
Cc1ccc(C(=O)Nc2ccc3c(c2)OCO3)cc1S(=O)(=O)N1CCCC1	45*	-4%	-34%	46*	15%	?
COc1ccsc1NC(=O)OCc1ccc(Cl)cc1	44*	3%	0%	37*	96%	·
COc1ccc(CN2CCCC(CNC(=O)c3ccc(F)cc3)C2)c(C)c1C (stereo unspecified)	-29	1%	-2%	-3	10µM*	-17%
OC(COc1ccc(-c2ccccc2)cc1)CN1CCOCC1 (stereo unspecified)	28	3%	·	22*	69%	-4%
COc1ccc2c(c1)O[C@@H](c1cccc(C(F)(F)F)c1)[C@H](OC(=O)Nc1ccc(C)c(Br)c1)C2=O	·	2%	·	·	·	·
C=C1N(C)c2cc([N+](=O)[O-])c(N)cc2C1(C)C	14	4.5µM*	3%	8	?	?
CC(C)[C@H](NC(=O)OCc1ccccc1)C(=O)OCC(=O)Nc1ccc(N2CCOCC2)cc1	·	·	·	·	31%	8%
CCOC(=O)c1c(C)[nH]c(C)c1C(=O)COC(=O)/C=C/c1ccc(Cl)cc1	-10	-7%	-14%	7	9.3µM*	?
CCc1cccc2c(-c3ccccc3)c3c(nc12)OCC3	·	16%	·	·	·	·
CC(C)CNS(=O)(=O)c1ccc(CCC(=O)O)cc1	-3	5%	2%	-1	18%	12%
O=C(CSc1ncccn1)NCc1ccc(Cl)cc1	73*	-3%	-1%	49*	200%	121%
CC(C(=O)Nc1ncccn1)(c1ccccc1)c1ccccc1	2	-3%	-4%	1	?	-15%
N#CCSc1nnc(C2CCCCC2)n1Cc1ccccc1	-4	-1%	-1%	-2	3.3µM*	-15%
COc1cccc(N2C(=O)CC(NNC(=O)c3cccs3)C2=O)c1 (stereo unspecified)	43*	0%	17%	19*	38%	19%
Cc1cc(C)nc(N2CCN(S(=O)(=O)c3ccc(F)cc3)CC2)n1	7	4%	-9%	1	?	?
CN(C)c1cc[n+](/C(C(=S)Nc2ccc(SC(F)F)cc2)=C(/[O-])c2ccccc2)cc1	19	-6%	·	9	2.1µM*	4.7µM*
Cc1ccc(NC(=O)Nc2ccc(C(=O)N3CCOCC3)cc2)cc1	16	3%	-17%	-1	·	20%
Cc1nn(Cc2c(F)c(F)c(F)c(F)c2F)c(C)c1NC(=O)c1ccc(COc2cc(Cl)ccc2Cl)cc1	109*	-1%	12%	54*	18%	72%
COc1ccc(NC(=O)c2ccc(NC(=O)c3cccs3)cc2)cc1	1	0%	21%	9	76%	-8%
O=C(CSc1nnc(COc2ccc(Cl)cc2)o1)N1CCCCC1	3	·	-1%	-4	36%	0%
COc1ccc(C)cc1N(C(=O)c1ccccc1F)c1nc2ccccc2s1	-8	-6%	?	-3	17µM*	9.3µM*
Cc1cc(C)c2ccc(Cl)cc2n1	1	-16%	-3%	-1	23%	5%
O=C(N/N=C\c1cc2c(cc1[N+](=O)[O-])OCO2)c1cccs1	20	·	6%	8	?	5%
SMILES	Shiga inhibitor	Giardia FBPA inh	NS1 function inh	Cycloheximide cs	Pf growth 96h	Pf growth 48h
COc1ccccc1NC(=O)CSc1nnnn1-c1ccccc1F	·	1%	21%	-3	0%	11%
O=C(N/N=C/c1cn(-c2ccccc2)nc1-c1ccc(F)cc1)c1ccc2c(c1)OCO2	79*	-2%	?	18*	13µM*	?
CCc1ccc(C(=O)/C=C/NCc2ccc(F)cc2)cc1	49	5%	-29%	19*	?	?
O=C(Nc1ccc(S(=O)(=O)N2CCc3ccccc32)cc1)c1ccc2c(c1)OCO2	36*	2%	-67%	31*	?	4%
Cc1ccc(-n2nc3c(c2NC(=O)c2ccccc2)CS(=O)(=O)C3)cc1C	26	·	4%	11	-19%	-7%
COc1ccccc1NC(=O)CN1C(=O)COc2ccc(C)cc21	-2	7%	-15%	3	-21%	-14%
COc1ccc(CC(=O)NC(C)CCc2ccccc2)cc1OC (stereo unspecified)	24	5%	1%	-2	6%	-12%
Cc1ccc(C(=O)OCC(=O)Nc2cc(C(C)(C)C)no2)c(C)c1	·	·	·	·	?	-25%
Cc1ccc(C(=O)N/N=C/c2ccc([N+](=O)[O-])s2)cc1	-23	·	-32%	-3	24%	?
COc1ccc(NC(=O)CSc2ccc3nnc(-c4ccccn4)n3n2)c(OC)c1	-5	·	8%	-2	?	?
COc1ccc(OC)c(CN2CCN(Cc3cc(=O)oc4cc(O)ccc34)CC2)c1	25	12%	4%	-2	2.6µM*	3.7µM*
CC(=O)Nc1nnc(S(=O)(=O)N2CCN(c3ccc([N+](=O)[O-])cc3Cl)CC2)s1	-3	·	9%	-10	-21%	8%
CCCCN(CC)CCCNC(=O)c1cn(C)c(=O)c2c1c1ccccc1n2C	-13	-1%	5%	-7	-19%	?
NC1=NC2(CCCCC2)N=C(Nc2ccc(F)cc2F)N1	-12	0%	?	-2	3.7µM*	?
Cc1ccccc1OCc1nc2ccccc2n1C	·	11%	-74%	32*	12%	125%
C=CCOC(=O)c1ccc(N2CCN(c3ccccc3)CC2)nc1	34	-7%	-1%	20*	-15%	2%
CC(=O)Nc1sc(C)c(C)c1C(=O)OCCOc1ccccc1	113*	0%	-10%	48*	90%	88%
CCN(CC)S(=O)(=O)c1csc(C(=O)OCC(=O)c2ccccc2)c1	41*	1%	-10%	33*	?	0%
COc1ccc(C(=O)N2CCC3(CCN(Cc4nccs4)CC3)CC2)cc1	·	8%	·	·	·	·
CC1(C)OC(=O)C(=CNCCc2ccc(O)cc2)C(=O)O1	-23	2%	·	9	17%	4%
CN(C)N1C(N)=C(C#N)C(c2cccnc2)C2=C1CCCC2=O (stereo unspecified)	-8	?	8%	-1	13µM*	-17%
CCC(C)c1ccc(NC(=S)NCCn2cc(Br)cn2)cc1 (stereo unspecified)	13	-2%	·	-1	?	?
